BAZ2B inh = inhibitors of human BAZ2B bromodomain | Q9UIF8 | AlphaScreen BAZ2B-H3K14Ac peptide displacement | Potency, µM (top dose mostly 114 µM), without a hit: at the top dose activity change, negative = inhibition, actives largely listed as inhibitors | actives 4.4% (n = 360,000) | AID 504333; note: % is set by controls: 0 for no effect and ±100 for the full control effect; nearly all actives have a fitted effect of over 60% in size
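AlphaScreen displacement of biotin-H3(5-23)K14Ac peptide (50 nM final) from BAZ2B (50 nM final) in PBS pH 7.4, 0.01% Tween-20; complex preformed 30 min RT, then compounds (top 110 uM) 30 min RT, beads 20 min dark.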
G9a block = blocks human histone lysine methyltransferase G9a; actives 8.8% (n = 350,000); G9a H3K9 monomethylation, AlphaScreen, 2 h; AID 504332; Potency, µM (titrated, usually from 102 µM), without a hit: at the highest dose activity, negative = inhibition, usual class: inhibitors; Q96KQ7; note: % is set by controls: 0 for no effect and ±100 for the full control effect; nearly all actives have a fitted effect of over 75% in size
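AlphaScreen detection with an anti-monomethyl H3K9 antibody quantified product after a 2 h room-temperature reaction containing 500 nM biotinylated H3K9 peptide, 20 µM SAM and 20 nM enzyme, which had been preincubated 15 min with compound.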
L3MBTL1 block = L3MBTL1 (human) inhibition; AID 485360; Q9Y468; Potency, µM (top dose mostly 57.1 µM), for inactives: at the highest dose activity, negative = inhibition, usual class: inhibitors; AlphaScreen L3MBTL1–H3K9me1 peptide binding; actives 0.66% (n = 230,000); note: % is set by controls: 0 for no effect and ±100 for the full control effect; nearly all actives have a fitted effect of over 60% in size
Target sequence (Q9Y468 whole entry, looked up): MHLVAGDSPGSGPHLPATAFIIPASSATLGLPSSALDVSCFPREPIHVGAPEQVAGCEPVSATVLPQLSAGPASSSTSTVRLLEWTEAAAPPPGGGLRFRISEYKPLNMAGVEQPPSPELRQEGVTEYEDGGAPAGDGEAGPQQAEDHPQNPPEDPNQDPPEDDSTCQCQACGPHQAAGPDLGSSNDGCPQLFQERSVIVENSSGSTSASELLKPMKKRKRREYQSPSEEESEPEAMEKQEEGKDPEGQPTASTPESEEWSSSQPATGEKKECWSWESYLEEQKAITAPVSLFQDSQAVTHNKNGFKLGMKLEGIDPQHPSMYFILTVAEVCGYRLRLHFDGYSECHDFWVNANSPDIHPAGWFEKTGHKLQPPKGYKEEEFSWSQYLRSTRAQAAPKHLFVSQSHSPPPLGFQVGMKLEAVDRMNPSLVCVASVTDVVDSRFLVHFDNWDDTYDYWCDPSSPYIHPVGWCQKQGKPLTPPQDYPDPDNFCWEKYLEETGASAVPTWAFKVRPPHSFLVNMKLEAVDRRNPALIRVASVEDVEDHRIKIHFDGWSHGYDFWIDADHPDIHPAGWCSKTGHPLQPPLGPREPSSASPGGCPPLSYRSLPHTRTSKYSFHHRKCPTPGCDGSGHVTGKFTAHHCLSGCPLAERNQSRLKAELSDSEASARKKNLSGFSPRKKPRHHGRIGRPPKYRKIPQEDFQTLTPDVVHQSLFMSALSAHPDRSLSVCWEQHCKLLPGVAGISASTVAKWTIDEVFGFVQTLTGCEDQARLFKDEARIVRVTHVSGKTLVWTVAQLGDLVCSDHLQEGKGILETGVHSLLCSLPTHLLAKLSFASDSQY
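L3MBTL1 50 nM + b-AHA-H3(1-15)K9me1 75 nM, 30 min RT; compound added, 30 min RT; streptavidin donor/Ni-chelate acceptor beads 10 ug/mL each final, 30 min RT dark; AlphaScreen read.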
JMJD2A Tudor = inhibitors of human JMJD2A Tudor domain. AlphaScreen JMJD2A-Tudor / H3K4me3 peptide binding. O75164. Potency, µM (titrated, usually from 114 µM), for inactives: top-dose activity change, negative = inhibition, most hits filed as inhibitors. AID 504339. actives 4.4% (n = 390,000); note: % is set by controls: 0 for no effect and ±100 for the full control effect; nearly all actives have a fitted effect of over 50% in size
HP1b chromo inh = blocks HP1-beta chromodomain binding to methylated histone tails; AlphaScreen HP1-beta / biotin-H3K9me3 peptide binding; actives 0.56% (n = 390,000); P83916; Potency, µM (doses to about 114 µM), without a hit: at the top dose activity change, negative = inhibition, usual class: inhibitors; note: nearly all actives have a fitted effect of over 70% in size
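HP1-beta protein (50 nM final) preincubated 30 min at room temperature with biotinylated H3(1-18)K9me3 peptide (50 nM) in PBS pH 7.4, 0.01% Tween-20, then compound added for 30 min. AlphaScreen streptavidin donor/nickel chelate acceptor beads (10 ug/mL final), 30 min dark, luminescence read.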
An asterisk follows results filed as active; ? = inconclusive; · = no result given; [ ] = dose if it differs, or a comment. Sampled rows, rich in hits. Any-hit rate of the full collection: about 11%. Calls come from the whole dose curve; as a rule, active = well fitted inhibition curve with a large enough effect; inconclusive = small, poorly fitted or top-dose-only effect; inactive = no such curve, though single readings can be large or run the other way. Potency is the fitted concentration of half-maximal effect.

SMILES	BAZ2B inh	G9a block	L3MBTL1 block	JMJD2A Tudor	HP1b chromo inh
COc1cc(C(=O)OCCc2cc3ccccc3c(=O)o2)cc(OC)c1OC	4%	13%[0.501 µM]	2%	-13%	33%
CCc1ccc2oc(C(=O)N(Cc3ccc(N(C)C)cc3)Cc3ccco3)c(C)c2c1	8.9µM*	10µM*	·	18µM*	?
COc1ccc(-n2c(C)cc(C(=O)CCl)c2C)cc1	45µM*	56µM*	·	?	0%
Cc1ccc(S(=O)(=O)Nc2nc(C)c(C(=O)NN)s2)cc1	-16%	·	4%	-1%	20%
Cc1ccc(CN2CCN(/N=C/c3ccc(O)c(O)c3)CC2)cc1	50µM*	·	?	22µM*	20µM*
O=C(O)c1ccc(Cl)c(NC(=S)NC(=O)c2cccc(COc3ccccc3)c2)c1	50µM*	-1%	·	?	?
Cc1ccc(S(=O)(=O)N2CCCC2C(=O)Nc2nc3ccccc3s2)cc1 (centres undefined)	0%	16µM*	-8%	-20%	3%
O=c1c(-c2ccc(F)cc2)nc2cnc(N3CCNCC3)nc2n1Cc1ccc(F)cc1	·	8%[0.501 µM]	·	·	·
c1ccc(COc2ccc(OCCCNC3CCCC3)cc2)cc1	45µM*	?	·	5µM*	-54%
CCN1CCN(C(c2ccc(F)cc2)c2c(O)cc(C)n(CCOC)c2=O)CC1 (centres undefined)	-2%	?	·	-11%	30%[57 µM]
COc1cc2c3nnc(-c4ccc(F)cc4)c-3cn(Cc3ccc(F)cc3)c2cc1OC	-2%	50µM*	·	-23%	23%
Cc1ccc(-c2nnc(C3CCN(S(=O)(=O)c4ccc(C)c(C)c4)CC3)o2)cc1	-17%	?	·	-15%	44%
CCC(=O)Nc1cc(-c2nc3ccccc3s2)c(Cl)cc1Cl	?	-27%[59 µM]	·	-3%	25%
COc1ccc(/C=C/C(=O)NCC(=O)N2CCC(N(C)CCN3CCOCC3)CC2)cc1OC	50µM*	7.9µM*	·	?	?
COc1ncc2nc(-c3cn(C)c4ccccc34)c(=O)n(-c3ccccc3)c2n1	·	4%[0.501 µM]	·	·	·
Cc1ccc(C)c2[nH]c(=O)c(CN(CCN3CCCC3)C(=O)Nc3cccc(Cl)c3)cc12	-31%	28µM*	-11%	-28%	13%
COC(=O)[C@@]1(Cc2ccc(F)cc2)[C@H]2c3cc(C(=O)N4CCCC4)n(CCc4ccc(O)c(O)c4)c3C[C@H]2CN1C(=O)c1ccccc1	40µM*	7.1µM*	-26%	·	·
Cc1cc(N2CCCCC2)nc2ccc(NC(=O)/C=C/c3ccccc3OC(C)C)cc12	-18%	-30%[59 µM]	·	-21%	9%
Cc1ccc(NC(=O)CCC(=O)N2Cc3ccccc3Oc3ncccc32)cc1	13%[57.1 µM]	4%[59 µM]	·	2%	19%
N#C/C(=C\C=C\c1ccccc1)c1nc(-c2ccc3c(c2)OCO3)cs1	34%	121%[59 µM]	?	21%	95%
CCOc1ccccc1NCc1cc(=O)oc2cc(C)ccc12	-36%	45µM*	·	?	-15%
CCC1CCc2[nH]nc(C(=O)O)c2C1 (centres undefined)	?	25µM*	·	50µM*	7%
CC(C)c1ccc(Nc2nc(Nc3ccc(Cl)cc3)nc(N3CCOCC3)n2)cc1	·	·	·	-17%[57.1 µM]	18%[57 µM]
COc1cccc(N(CC(=O)N2CCN(c3ccccc3OC)CC2)S(C)(=O)=O)c1	4%	79µM*	·	-7%	17%
O=C(Oc1ccccc1C(=O)N1CCOCC1)c1ccc(Br)cc1	8%	-17%[59 µM]	·	-10%	20%
CCOC(=O)c1ccc(OCC2c3cc(OC)c(OC)cc3CCN2C(=O)c2ccc(S(=O)(=O)N3CCCC3)cc2)cc1 (centres undefined)	-4%	-38%[59 µM]	·	-22%	13%
COc1ccc2ccccc2c1C1CC(=O)N2CN(C3CCCCC3)CSC2=C1C#N (centres undefined)	?	1.6µM*	-14%	?	?

Screening data as filed in PubChem.
